TDP-43 yeast inh = inhibitors of TDP-43 toxicity in yeast | TDP-43 expressing yeast growth rescue, BacTiter-Glo, 24 h | Potency, µM (titrated, usually from 46.1 µM), most hits filed as activators | 410,000 compounds, 1.8% hits | AID 652104; further: nearly all actives have a fitted effect of over 50% in size
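Yeast cells expressing TDP-43 under galactose induction are exposed to compounds for 24 hr at 30 deg C. BacTiter-Glo luminescence measures growth, so protective compounds score as activators.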
Abeta rescue = A-beta toxicity reversal in yeast; yeast expressing A-beta42, growth rescue, OD600, 48 h; response scale: 0% DMSO, 100% iron-clioquinol control; 410,000 compounds, 0.063% hits; Potency, µM (titrated, usually from 46.1 µM), most hits filed as activators; further: nearly all actives have a fitted effect of over 55% in size
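Yeast A-beta toxicity model in growth medium with pinned compounds, 48 h at 30 C; growth read as absorbance at 600 nm. Normalized to FeCl3/clioquinol equimolar mix (positive) and DMSO (negative).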
FUS suppressor = FUS proteinopathy suppression in yeast | S. cerevisiae FUS-expressing, growth rescue, OD600, 24 h | Potency, µM (top dose mostly 76.6 µM), most hits filed as activators | 390,000 compounds, 0.24% hits | AID 1347120; further: nearly all actives have a fitted effect of over 55% in size
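Cultures pregrown in 2.5% raffinose medium are shifted to minimal medium containing 2% galactose to express toxic FUS. Compounds are tested at several concentrations. After 24hr at 30C, growth is quantified at 600 nm absorbance.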
aSyn rescue = rescues yeast growth from alpha-synuclein toxicity; AID 652106; Potency, µM (series often up to 46.1 µM), usual class: activators; Yeast expressing alpha-synuclein, growth rescue, BacTiter-Glo, 24 h; 370,000 compounds, 0.14% hits; further: nearly all actives have a fitted effect of over 65% in size
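Readout is rescue of growth in alpha-synuclein-expressing yeast, so inhibitors of toxicity appear as activators. Growth after 24 hr at 30 deg C in galactose medium is quantified by luminescence.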
ClpP mod = qHTS Assay for Activators of ClpP; Potency, µM (highest dose often 57.5 µM); purified B. subtilis ClpP, FRET peptide cleavage, 20 min; 340,000 compounds, 1.9% hits; AID 651965, 2013; active means well fitted falling curve with a large enough effect; inconclusive means small, poorly fitted or top-dose-only effect; inactive means no such curve, though single readings can be large or run the other way; further: the source files actives as falling curves though it sought activators and does not explain the sign; nearly all actives have a fitted effect of over 65% in size
Target sequence (P80244 whole entry, looked up): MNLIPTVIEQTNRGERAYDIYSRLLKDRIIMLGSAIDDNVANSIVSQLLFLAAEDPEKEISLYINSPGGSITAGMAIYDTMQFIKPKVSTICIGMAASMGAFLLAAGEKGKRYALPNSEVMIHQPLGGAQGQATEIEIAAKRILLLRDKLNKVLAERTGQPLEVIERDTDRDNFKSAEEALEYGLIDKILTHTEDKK
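Buffer: 100 mM Tris/HCl pH8, 100 mM KCl, 0.05% low protease BSA, 2.5% glycerol, 0.01% Tween-20. ClpP 10 microg/mL final; 20 min RT; delta FRET normalized to ADEP and DMSO controls.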
MmCpn inh = blocks the Methanococcus maripaludis chaperonin Mm-Cpn; purified Mm-Cpn ATPase, ADP Transcreener TR-FRET; AID 504842; Potency, µM (titrated, usually from 76.9 µM), usual class: inhibitors; 330,000 compounds, 0.031% hits; further: nearly all actives have a fitted effect of over 80% in size
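TR-FRET (320 nm excitation; 590 and 665 nm emission) reports ADP made from 10 uM ATP by 25 nM enzyme; compounds were preincubated 10 min, reaction run 30 min, both at 37°C.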
Numbers stand for hits; [ ] = dose if it differs, or a comment. This is a sample that favours compounds with a hit; in the whole collection about 3.6% have one here. Unless noted, the call rests on the fitted dose curve; in most records, active means well fitted curve in the direction sought with a large enough effect; inconclusive means small, poorly fitted or top-dose-only effect, or another doubt; inactive means no such curve, though single readings can be large; an effect the other way counts as inactive or inconclusive.

`O=S(=O)(Nc1ccc2c(c1)OCCO2)c1cccc(F)c1` gave TDP-43 yeast inh inactive, Abeta rescue inactive, FUS suppressor inactive, aSyn rescue inactive, ClpP mod inactive and MmCpn inh inactive.
`Cc1ccc(/C(C#N)=C\c2ccc(N3CCOCC3)o2)cc1` gave TDP-43 yeast inh inactive, Abeta rescue inactive, FUS suppressor inactive, aSyn rescue inactive, ClpP mod inactive and MmCpn inh inactive.
C[C@H](NS(=O)(=O)OCC(Cl)(Cl)Cl)C1CC1c1ccccc1 (some centres undefined) was read as TDP-43 yeast inh 22µM, Abeta rescue inactive, FUS suppressor inactive, aSyn rescue inactive, ClpP mod inactive and MmCpn inh inactive.
N#Cc1c(C(F)(F)F)cc(-c2ccccc2)[nH]c1=O was read as TDP-43 yeast inh inactive, Abeta rescue inactive, FUS suppressor inactive, aSyn rescue inactive, ClpP mod inconclusive and MmCpn inh inactive.
`O=C1C=C(c2ccccc2C(F)(F)F)C[C@@H](c2ccc3c(c2)OCO3)C1` gave TDP-43 yeast inh 18µM, Abeta rescue inactive, FUS suppressor inactive, aSyn rescue inactive, ClpP mod inactive and MmCpn inh inactive.
COc1ccccc1-c1nc(C(N)=O)c2[nH]c(=O)n(-c3cccc(C)c3)c2n1 was read as TDP-43 yeast inh inactive, Abeta rescue inactive, FUS suppressor inactive, aSyn rescue inactive, ClpP mod 20µM and MmCpn inh inactive.
For O=C(COC(=O)C1CCN(c2ccc(C(F)(F)F)cn2)CC1)NCc1cccc(Cl)c1 the results were TDP-43 yeast inh inconclusive, Abeta rescue inactive, FUS suppressor inactive, aSyn rescue inactive, ClpP mod inactive and MmCpn inh inactive.
COc1cc(NC(=O)c2cc(-c3ccccc3Cl)on2)cc(OC)c1OC was read as TDP-43 yeast inh 16µM, Abeta rescue inactive, FUS suppressor inactive, aSyn rescue inactive, ClpP mod inactive and MmCpn inh inactive.
Screening O=c1[nH]c(NNC(=S)NCc2ccccc2)nc2c1C1(CCCCC1)Cc1ccccc1-2 returned TDP-43 yeast inh inactive, Abeta rescue inactive, FUS suppressor inconclusive, aSyn rescue inactive, ClpP mod 16µM and MmCpn inh inactive.
O=c1[nH]cnc2c1C1(CCCC1)Cc1ccccc1-2 was read as TDP-43 yeast inh inconclusive, Abeta rescue inactive[9.22 µM], FUS suppressor inactive, aSyn rescue inactive, ClpP mod 12.6µM and MmCpn inh inactive.
For CCCn1cc(S(=O)(=O)c2ccc(OC)cc2)c(=O)c2cc(F)c(N3CCCC(C)C3)cc21 (centres undefined) the results were TDP-43 yeast inh inactive, Abeta rescue inactive, FUS suppressor inactive and ClpP mod 20µM.
For C[C@@H]1CN([C@H](C)CO)C(=O)c2cc(NC(=O)Cc3cn(C)c4ccccc34)ccc2O[C@H]1CN(C)C(=O)Nc1ccc2c(c1)OCO2 the results were TDP-43 yeast inh inactive, Abeta rescue inactive, FUS suppressor 31.6µM, aSyn rescue inactive, ClpP mod inactive and MmCpn inh inactive.
CC(C)Oc1ccc(F)cc1-c1cc(C(=O)NC2CCCCC2)[nH]n1 was read as TDP-43 yeast inh 15.8µM, Abeta rescue inactive, FUS suppressor inactive, aSyn rescue inactive and ClpP mod inactive.
`CCC(=O)N1CCc2cc(CNS(=O)(=O)c3ccc(Cl)s3)ccc21` gave TDP-43 yeast inh 13µM, Abeta rescue inactive, FUS suppressor inactive and ClpP mod inactive.
For Cc1cccc(C)c1NC(=O)Cn1cc(C(=O)C2CC2)c2ccccc21 the results were TDP-43 yeast inh inactive, Abeta rescue inactive, FUS suppressor inactive and ClpP mod inactive.
Screening CCOC(=O)/C=C1\SCC(=O)N1CC(O)CN1C(=O)CS/C1=C\C(=O)OCC returned TDP-43 yeast inh inactive, Abeta rescue inactive, FUS suppressor inactive, aSyn rescue inactive, ClpP mod inactive and MmCpn inh inactive.
For Cc1cccc(Cn2c(-c3cccs3)nc3ccccc32)c1 the results were TDP-43 yeast inh inactive, Abeta rescue inactive, FUS suppressor inactive, aSyn rescue inactive and ClpP mod inconclusive.

Compound activity (PubChem)
